# Assay results taken from PubChem BioAssay.
# Assay: small-molecule microarray binders of probe aShh, primary screen, biochemical, biotinylated probe, 635/667 nm fluorescence (AID 1114);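 note: probe is biotin-labelled aShh protein from a stem cell growth factor screen; measures binding of labelled protein to compounds printed on the slide; score merges feature fluorescence at 667 nm with signal-to-noise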
# Settings: higher = more signal
row,SMILES,composite z-score
1,COC(=O)[C@H](C)NC(=O)CCC1CC(OC(=O)NCCc2ccc(F)cc2)CC2(CCCC(COC(=O)NCCc3ccc(Cl)cc3)O2)O1 (stereo partly specified),-0.138
2,C=COC[C@H]1CN2[C@@H](CC[C@@H](C)[C@@H]2c2ccc(Br)cc2)C(=O)O1,-0.304
3,CN1C(=O)C2C=CC(C(O)c3ccc(Br)cc3)N(N(c3ccccc3)c3ccccc3)C2C1=O (stereo unspecified),0.0639
4,COC(=O)[C@H](C)NC(=O)[C@@H](C)CO,-0.0035
5,O=C1[C@H]2[C@H]3[C@H](O)[C@H](O)CC(=NOCc4ccccc4)[C@@H]3CC[C@H]2C(=O)N1Cc1ccccc1,0.214
6,CC(C)[C@@H](OCc1ccccc1)[C@H](C)C=NOC[C@@H](C)[C@H](OCc1ccccc1)C(C)C,-0.0685
7,CCOC(=O)[C@H](Cc1ccccc1)NC(=O)CCC1CC(OC(=O)NCc2ccc3c(c2)OCO3)CC2(CCCC(COC(=O)NCC3CCCCC3)O2)O1 (stereo partly specified),-0.299
8,COC(=O)[C@@H]1CC[C@H](C)[C@@H](c2ccc(C)cc2)N1C(=O)c1ccc(C=NOC[C@@H](O)COCc2ccco2)cc1,-0.2
9,Cc1cc2c(nc1C)CCCN2CC(O)CN1CCN(C)CC1 (stereo unspecified),0.116
10,C=C(CCCC)C(=O)CC[C@@H](OC(C)=O)c1cccc(OCCO)c1,-0.0227
11,CCOC(=O)[C@H](Cc1ccccc1)NC(=O)CCC1CC(OC(=O)NCc2ccc3c(c2)OCO3)CC2(CCCC(COC(=O)NCC(c3ccccc3)c3ccccc3)O2)O1 (stereo partly specified),0.0723
12,C#CCCCON=C1C[C@@H](O)[C@@H](O)[C@@H]2[C@@H]3C(=O)N(c4cccc(Oc5ccccc5)c4)C(=O)[C@@H]3CC[C@@H]12,-0.0709
13,CC(C)CON=C1C[C@@H](O)[C@@H](O)[C@@H]2[C@@H]3C(=O)N(C[C@@H]4CCCO4)C(=O)[C@@H]3CC[C@H]12,-0.345
14,CCN1C(=O)[C@H]2[C@H]3[C@H](O)[C@H](O)CC(=NO[C@@H]4O[C@H](CO)[C@@H](O)[C@H](O)[C@H]4O)[C@@H]3CC[C@H]2C1=O,-0.545
15,COc1ccc(-c2ccc3c(n2)CCCN3CC(O)CN2CCCc3nc(C)c(C)cc32)cc1 (stereo unspecified),0.699
16,CO[C@H]1O[C@H](CO)[C@@H](OC(=O)Nc2ccc3c(c2)OCO3)[C@H](OC(=O)Nc2ccccc2-c2ccccc2)[C@@H]1OC(=O)Nc1ccccc1-c1ccccc1,0.184
17,COC(=O)CC1OC1[C@H](C)[C@@H](OC)C(C)C (stereo partly specified),-0.147
18,CO[C@@H]1COC(=O)CC=C[C@@H](C)[C@@H]2C=C[C@H](O)[C@@H](COC(=O)[C@H](C)NC(=O)CC=C[C@H]1C)O2,-0.0035

row,SMILES,composite z-score
1,N#Cc1ccc(NN2C(C(O)c3cc(C(F)(F)F)cc(C(F)(F)F)c3)C=CC3C(=O)N(c4ccccc4)C(=O)C32)cc1 (stereo unspecified),0.0326
2,CCOC(=O)NN=C1C[C@@H](O)[C@@H](O)[C@@H]2[C@@H]3C(=O)N(C[C@@H]4CCCO4)C(=O)[C@@H]3CC[C@@H]12,-0.273
3,COCCOC(=O)N1C(=O)[C@@]2(c3cc(C#CC4(O)CCCCCC4)ccc31)[C@H](C(=O)N1CCN(c3ncccn3)CC1)[C@H]1C(=O)O[C@H](c3ccccc3)[C@H](c3ccccc3)N1[C@@H]2c1ccc(OCCO)cc1,0.637
4,C=CC[C@]1(C(=O)NCc2ccccc2)N=C(c2ccc(OCCCO)cc2)O[C@H]1c1ccccc1,0.696
5,COc1ccc(O[C@H]2C=C[C@@H](c3ccccc3)O[C@@H]2COC(=O)CCC(C)=NOC(C)CN2CCCCc3nc(C)c(C)cc32)cc1 (stereo partly specified),-0.138
6,CO[C@@H]1COC(=O)CC=C[C@@H](C)[C@@H]2C=C[C@@H](O)[C@@H](COC(=O)CC=C[C@H]1C)O2,0.0756
7,CCOC(=O)[C@H](Cc1ccccc1)NC(=O)CCC1CC(OC(=O)NCCc2ccc(F)cc2)CC2(CCCC(COC(=O)NCC(c3ccccc3)c3ccccc3)O2)O1 (stereo partly specified),-0.0146
8,C[C@H]1CC[C@@H](C(=O)O)N[C@@H]1c1ccc(C#CCN(C)C)cc1,0.148
9,O=C1NC(=O)C2C1C=CC(C(O)Cc1ccccc1)N2Nc1ccccn1 (stereo unspecified),-0.0793
10,CCOC(=O)CCN1C(=O)[C@H]2[C@H]3[C@H](O)[C@H](O)CC(=NOC[C@@H](O)COCc4ccco4)[C@@H]3CC[C@H]2C1=O,-0.223
11,CC(C)(C)N1C(=O)[C@H]2[C@H]3[C@H](O)[C@H](O)CC(=NOCc4ccccc4)[C@@H]3CC[C@H]2C1=O,-0.0146
12,COC(=O)[C@@]1(Cc2ccccc2)[C@H]2c3cc(C(=O)N4CCCC4)n(Cc4ccccn4)c3C[C@H]2CN1C(=O)c1ccccc1,0.894
13,C[C@@H](c1ccccc1)N1C(=O)[C@H]2[C@H]3[C@H](O)[C@H](O)CC(=NOC[C@@H](O)COCc4ccco4)[C@@H]3CC[C@H]2C1=O,-0.0863
14,COc1ccc(O[C@H]2C=C[C@@H](c3ccccc3)O[C@@H]2COC(=O)CCC(C)=NOCC[C@@H]2C=C[C@H](OC(C)=O)[C@@H](COC(C)=O)O2)cc1,0.199
15,O=C1[C@H]2[C@H]3[C@H](O)[C@H](O)CC(=NOC[C@@H](O)COCc4ccco4)[C@H]3CC[C@H]2C(=O)N1c1cccc(Oc2ccccc2)c1,-0.138
16,COC(=O)CC=C[C@@H](C)[C@@H](C=NO[C@@H](C)c1cc(-c2c(C)cc(C)cc2C)no1)OC,-0.2
17,COc1ccc(COC(=O)NN=C2C[C@@H](O)[C@@H](O)[C@@H]3[C@@H]4C(=O)N(Cc5ccc6c(c5)OCO6)C(=O)[C@@H]4CC[C@@H]23)cc1,0.255
18,C[C@@H]1CCC2C(=O)N(Cc3ccccc3)C[C@@H](O)CN2[C@H]1c1ccc(Br)cc1 (stereo partly specified),-0.138
